Screening results: PubChem, National Center for Advancing Translational Sciences (NCATS)
Pol kappa inh-1: inhibitors of human DNA polymerase kappa | Q9UBT6 | purified Pol kappa, fluorescent DNA synthesis assay, 10 min | Potency, µM (series often up to 107 µM), hits mostly inhibitors | hit rate 0.53% among 400,000 | AID 588579
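First, compounds were pin-transferred onto 10 nM Pol kappa. After 15 min at room temperature, substrate was added to 50 nM final. Fluorescence was then measured kinetically at 0 and 10 min.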
Pol iota inh: DNA polymerase iota (human) inhibition. Pol iota fluorescent replication assay, 10 min. Q9UNA4. Potency, µM (top dose mostly 115 µM), hits mostly inhibitors. hit rate 1% among 390,000
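Fluorescent replication assay read twice, at 0 min and 10 min after adding 50 nM (final) substrate. Enzyme (10 nM) and compounds were first incubated 15 min at room temperature; enzyme-free buffer wells were negative controls.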
Pol eta inh-1: DNA polymerase eta (human) inhibition; recombinant Pol eta, fluorescent DNA replication assay; Potency, µM (highest dose often 114 µM), most hits filed as inhibitors; AID 588591; hit rate 1.2% among 390,000
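Fluorescent replication assay: 50 nM final substrate added after a 15 min room-temperature compound preincubation with 10 nM enzyme. Signal taken at 0 min and again at 10 min.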
L3MBTL1 inh: inhibitors of human L3MBTL1; AlphaScreen L3MBTL1–H3K9me1 peptide binding; Potency, µM (top dose mostly 57.1 µM), most hits filed as inhibitors; hit rate 0.66% among 230,000; further: nearly all actives have a fitted effect of over 60% in size
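First, the protein-peptide complex forms for 30 min at room temperature (L3MBTL1 50 nM, biotinylated H3K9me1 peptide 75 nM). Next, compounds are pin-transferred and incubated 30 min. Finally, AlphaScreen beads are added and read after 30 min.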
POLB inh: blocks human DNA polymerase beta activity | Potency, µM (doses to about 114 µM), usual class: inhibitors | Pol beta primer extension/strand displacement, fluorescence kinetic | AID 485314 | hit rate 1.3% among 340,000
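Homogeneous kinetic assay of primer extension and strand displacement by 10 nM Pol beta, preincubated 15 min at room temperature with compound before 50 nM substrate (final) was added. Read at 0 and 10 min; four-parameter Hill fit.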
PGK validate: validation of Trypanosoma brucei phosphoglycerate kinase inhibitors; Potency, µM (top dose mostly 57.5 µM), most hits filed as inhibitors; shares compounds with Pol kappa inh-1; hit rate 79% among 500; TbPGK coupled GAPDH assay, Kinase-Glo luminescence; further: nearly all actives have a fitted effect of over 65% in size
POLI cherry-pick: Inhibitors of human DNA polymerase iota, confirmation | AID 720496 | Potency, µM, hits mostly inhibitors | shares compounds with Pol kappa inh-1 | Pol iota primer extension, TAMRA/BHQ fluorescence | hit rate 77% among 1,500
GALK confirm: confirmation of human galactokinase (GALK) inhibitors; shares compounds with Pol eta inh-1; purified GALK, Kinase-Glo ATP depletion luminescence; Potency, µM (series often up to 115 µM), most hits filed as inhibitors; hit rate 70% among 150; AID 2015
GALK redox cs: counter-screen for GALK inhibitors: redox cycling H2O2 generation; AID 2035; shares compounds with Pol eta inh-1; hit rate 40% among 150; Phenol red-HRP H2O2 redox cycling, absorbance 600 nm; Potency, µM (top dose mostly 115 µM), hits mostly inhibitors
HEK293 tox: reduces HEK-293 cell viability in GALK counter-screen; shares compounds with Pol eta inh-1; HEK-293 viability, ATP luminescence (CellTiter-Glo), 24/48 h; Potency, µM (titrated, usually from 46.1 µM), hits mostly inhibitors; hit rate 10% among 170
Pol kappa inh-2: confirmation of human DNA polymerase kappa inhibitors; shares compounds with Pol eta inh-1; purified Pol-kappa, fluorescent strand-displacement substrate; Potency, µM, hits mostly inhibitors; hit rate 76% among 920; AID 720501
Pol eta inh-2: confirmation of human DNA polymerase eta inhibitors. shares compounds with Pol eta inh-1. Pol eta primer extension, TAMRA/BHQ fluorescence, 10 min. Potency, µM, actives largely listed as inhibitors. hit rate 64% among 2,600. AID 720502
Each line names hits and unclear results; the compound was inactive in the other large screens (follow-up assays come after a bar, where shown); ! = not active in a repeat. A selection: hits, their analogues and other compounds. The true share with any hit is near 2.4%. The call rests on the fitted dose curve; in most records, active means well fitted curve in the direction sought with a large enough effect; inconclusive means small, poorly fitted or top-dose-only effect, or another doubt; inactive means no such curve, though single readings can be large; an effect the other way counts as inactive or inconclusive.

Cc1ccc(CCNC(=O)Cn2ncc3c(=O)oc4ccccc4c32)cc1	none (no result: L3MBTL1 inh)
COc1ccc(NC(=O)C2=C(C)Nc3nc(SCc4ccccc4C)nn3C2c2cc(OC)c(O)c(OC)c2)cc1 (configuration not stated)	Pol iota inh 28.2µM, Pol eta inh-1 inconclusive, POLB inh 8.91µM (no result: L3MBTL1 inh) | POLI cherry-pick inconclusive | Pol kappa inh-2 inconclusive
C/C=C\C=C\C(=O)N1CC2(CC(c3cccc(NC(=O)CC)c3)=NO2)C[C@H]1C(N)=O (some centres not stated)	Pol kappa inh-1 79.4µM, Pol iota inh inconclusive, Pol eta inh-1 35.5µM (no result: L3MBTL1 inh) | POLI cherry-pick 11.9 | Pol eta inh-2 53.6
Nc1nc(=O)c2ccccc2s1	Pol eta inh-1 inconclusive (no result: L3MBTL1 inh, POLB inh)
CN1/C(=C/C=C/c2n(C)c3cc([N+](=O)[O-])c([N+](=O)[O-])cc3[n+]2C)C(C)(C)c2ccccc21	Pol eta inh-1 inconclusive (no result: Pol kappa inh-1, Pol iota inh, L3MBTL1 inh, POLB inh) | PGK validate inconclusive
O=C(NN1C(=O)CSC1=S)C(=O)NN1C(=O)CSC1=S	Pol kappa inh-1 inconclusive, Pol iota inh inconclusive, Pol eta inh-1 28.2µM, L3MBTL1 inh 0.794µM, POLB inh 1.78µM | POLI cherry-pick 33.6 | Pol eta inh-2 21.3
C=CCNc1nc(C(=O)OCC(=O)c2ccccc2)cs1	Pol iota inh inconclusive (no result: L3MBTL1 inh)
C/C=C/C=C\C(=O)Nc1cccc(C2=NOC3(C2)C[C@H](C(N)=O)N(C(=O)/C=C/C)C3)c1 (some centres not stated)	Pol kappa inh-1 inconclusive, Pol iota inh inconclusive, Pol eta inh-1 22.4µM, POLB inh inconclusive (no result: L3MBTL1 inh) | POLI cherry-pick 33.6 | Pol eta inh-2 37.9
N#Cc1c(N2CCCC2)nc(N)c2c(N)nc(N3CCCC3)cc12	Pol iota inh 2.51µM, Pol eta inh-1 2.82µM, L3MBTL1 inh inconclusive, POLB inh inconclusive | POLI cherry-pick 37.7 | GALK confirm 2.11µM | GALK redox cs 1.88µM | HEK293 tox inactive | Pol eta inh-2 60.1
COc1ccccc1NS(=O)(=O)c1cc(NC(=O)c2ccc3c(c2)OCCO3)ccc1C	Pol iota inh inconclusive | PGK validate inactive
CC/C(=C/c1ccccc1)c1cc(Oc2ccccc2)cc2oc3ccccc3c12	none (no result: Pol eta inh-1, L3MBTL1 inh, POLB inh)
C/C(=N\NC(=O)c1ccc(F)cc1)c1ccc(N2CCOCC2)cc1	none
O=C1C(=O)c2ccc(-c3ccccc3)cc2-c2ccccc21	Pol eta inh-1 5.6µM, L3MBTL1 inh inconclusive | POLI cherry-pick inconclusive | GALK confirm 6µM | GALK redox cs 3µM | HEK293 tox 7.9µM | Pol eta inh-2 30
Cc1cc(C(=O)NNC(=O)/C=C/c2ccco2)c(C)o1	Pol kappa inh-1 22.4µM, Pol iota inh 3.16µM, Pol eta inh-1 2.24µM, L3MBTL1 inh 7.94µM (no result: POLB inh) | PGK validate 16.3µM | POLI cherry-pick inconclusive | Pol eta inh-2 16.9
O=C(N/N=C/C=C/c1ccccc1[N+](=O)[O-])c1ccncc1	none
Cc1ccc(O)c(-c2cc(C(=O)Nc3ccc(S(=O)(=O)N4CC(C)OC(C)C4)cc3)[nH]n2)c1 (configuration not stated)	none
O=C1C=CC(=O)N1c1ccccc1N1C(=O)C=CC1=O	Pol kappa inh-1 inconclusive, Pol iota inh 39.8µM, Pol eta inh-1 inconclusive (no result: L3MBTL1 inh, POLB inh) | POLI cherry-pick inconclusive | Pol eta inh-2 inconclusive
